# JMJD2A Tudor inh: inhibitors of human JMJD2A Tudor domain; O75164; AlphaScreen JMJD2A-Tudor / H3K4me3 peptide binding; Potency, µM (top dose mostly 114 µM), for the others: at the highest dose activity change, negative = inhibition, most hits filed as inhibitors; 390,000 tested, 4.4% active; AID 504339; further: on the % scale 0 is the no-effect control and ±100 the full control effect; nearly all actives have a fitted effect of over 50% in size
# G9a inh: G9a (human) methyltransferase inhibition; Q96KQ7; AID 504332; G9a H3K9 monomethylation, AlphaScreen, 2 h; 350,000 tested, 8.8% active; Potency, µM (titrated, usually from 102 µM), for the others: at the top dose activity, negative = inhibition, most hits filed as inhibitors; further: on the % scale 0 is the no-effect control and ±100 the full control effect; nearly all actives have a fitted effect of over 75% in size
# Target sequence (Q96KQ7 913-1193 limits assumed): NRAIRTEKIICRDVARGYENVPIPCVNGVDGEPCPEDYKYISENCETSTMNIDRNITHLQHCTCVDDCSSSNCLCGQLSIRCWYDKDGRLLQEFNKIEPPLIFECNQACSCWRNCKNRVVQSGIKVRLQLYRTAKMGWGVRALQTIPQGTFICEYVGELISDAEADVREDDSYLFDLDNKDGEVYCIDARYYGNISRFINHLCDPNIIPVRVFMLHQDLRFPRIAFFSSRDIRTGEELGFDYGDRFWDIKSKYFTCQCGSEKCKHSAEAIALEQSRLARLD
#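 AlphaScreen read-out: biotin-H3K9 peptide (500 nM) methylation by 20 nM enzyme with 20 uM SAM, 2 h at room temperature after 15 min compound preincubation; anti-monomethyl H3K9 antibody plus donor/acceptor beads, 10 min dark.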
# HP1b binding inh: blocks HP1-beta chromodomain binding to methylated histone tails | P83916 | AlphaScreen HP1-beta / biotin-H3K9me3 peptide binding | Potency, µM (titrated, usually from 114 µM), for inactives: top-dose activity change, negative = inhibition, hits mostly inhibitors | 390,000 tested, 0.56% active | AID 540317; further: nearly all actives have a fitted effect of over 70% in size
# Target sequence (P83916 whole entry, looked up): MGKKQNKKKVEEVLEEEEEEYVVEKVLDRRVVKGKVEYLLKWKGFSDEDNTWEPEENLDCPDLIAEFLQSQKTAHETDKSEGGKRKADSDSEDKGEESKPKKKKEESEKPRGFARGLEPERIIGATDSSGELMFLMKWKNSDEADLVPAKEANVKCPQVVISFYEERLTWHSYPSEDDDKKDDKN
#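 AlphaScreen: HP1-beta (50 nM) preformed 30 min with biotin-H3(1-18)K9me3 peptide (50 nM) in PBS pH 7.4, 0.01% Tween-20. Compound added for 30 min at RT, then streptavidin donor/nickel chelate acceptor beads (10 ug/mL) for 30 min.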
# Sfp PPTase inh: blocks B. subtilis Sfp PPTase activity; Potency, µM, without a hit: largest response in the series, negative = inhibition, usual class: inhibitors; Q9F4F7; AID 1490; 310,000 tested, 3.5% active; Biochemical Sfp PPTase activity, qHTS;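 further: the enzyme is Sfp with the accession as filed and its product quenches rhodamine fluorescence; 0% = enzyme reaction without inhibitor and -100% = no enzyme wells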
#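 After 15 min at room temperature with compound, 15 nM Sfp received 5 uM rhodamine-CoA plus 12.5 uM BHQ-2-ybbR (50 mM Hepes pH 7.6, 10 mM MgCl2). Rate came from the fluorescence difference over 30 min, ex 525/em 598 nm.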
# 12-LOX inh: blocks human arachidonate 12S-lipoxygenase; purified 12hLO, xylenol orange hydroperoxide absorbance; Potency, µM (top dose mostly 108 µM), for inactives: top-dose activity change, negative = inhibition, hits mostly inhibitors; 580,000 tested, 1.1% active; AID 1671190; further: on the % scale 0 is the no-effect control and ±100 the full control effect
#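 Purified human 12hLO at 150 nM in 25 mM Hepes, 0.01% Triton X-100, pH 7.0, preincubated 15 min at room temperature with compound. Reaction started with 40 uM arachidonic acid, 30 min at room temperature. Hydroperoxide measured by Fe-xylenol orange, 573/405 nm absorbance ratio.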
# BAZ2B inh: BAZ2B (human) inhibition | 360,000 tested, 4.4% active | Potency, µM (titrated, usually from 114 µM), for inactives: at the top dose activity change, negative = inhibition, usual class: inhibitors | AlphaScreen BAZ2B-H3K14Ac peptide displacement | Q9UIF8; further: on the % scale 0 is the no-effect control and ±100 the full control effect; nearly all actives have a fitted effect of over 60% in size
#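 In this displacement format the biotinylated H3(5-23) peptide acetylated at Lys14 serves as ligand at 50 nM, with BAZ2B at 50 nM in PBS pH 7.4 containing 0.01% Tween-20. Donor and acceptor beads are 10 ug/mL final.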
# Numbers without * were called inactive; i = inactive; ? = inconclusive; . = no result given; ! = not active in a repeat; [ ] = dose if it differs, or a comment. Shown are actives, neighbours in structure and some others; about 8.7% of the full set was active somewhere. The call rests on the fitted dose curve; in most records, active means well fitted curve in the direction sought with a large enough effect; inconclusive means small, poorly fitted or top-dose-only effect, or another doubt; inactive means no such curve, though single readings can be large; an effect the other way counts as inactive or inconclusive. Potency means the concentration at half of the fitted maximal effect.
SMILES,JMJD2A Tudor inh,G9a inh,HP1b binding inh,Sfp PPTase inh,12-LOX inh,BAZ2B inh
CCc1ccc(-n2c(Cc3ccccc3)n[nH]c2=S)cc1,22µM*,?,10%,-4%,?,-27%
Cc1oc(/N=C/c2c(O)ccc3ccccc23)c(C#N)c1C,.,1.6µM*,.,-20%,.,.
CCOC(=O)c1ccc(NC(=S)NCCCn2ccnc2)cc1,-26%,?,38%,4%,-13%,56µM*
Cc1cc2c(c(=O)n(-c3ccccc3)c(=O)n2CC(=O)Nc2ccccc2C(F)(F)F)n1C,.,.,.,.,9%,.
CCc1ccc2c(c1)N(C[C@H](C)CN(C)C)c1ccccc1S2,.,18µM*,.,-10%,.,.
CC1CCN(C2=NN3C(=N)/C(=C\c4ccc(OC(=O)c5ccco5)cc4)C(=O)N=C3S2)CC1,?,17%,4%,12%,3%,-37%
CC1CC(OCC(O)CN2CCOCC2)CC(C)(C)C1 (configuration not stated),-15%,-11%[59 µM],36%,3%,-2%,3%
COc1ccc(-c2cc(-c3cc(OC)ccc3O)[nH]n2)cc1,28µM*,-7%[59 µM],?,-10%,?,?
CCCCNC(=O)c1sc(=S)n2c1[nH]c(=O)c1ccc(C(=O)NCCc3ccc(OC)c(OC)c3)cc12,-26%,25µM*,-23%[57 µM],12%,.,?
CCOC(=O)c1c(CSc2ccc(C)cc2)n(C)c2cc(Br)c(O)c(CN(C)C)c12,32µM*,8.9µM*,?,56µM*,?,45µM*
Clc1cccc(Cl)c1C1Nc2cccc3cccc(c23)N1,45µM*,16µM*,?,?,?,25µM*
COc1ccccc1CN1CCNC(=O)C1CC(=O)N(C)Cc1nc(C)cs1 (configuration not stated),-8%,50µM*,44%,-6%,?,-5%
CCOC(=O)c1ccc(NC(=O)CSc2nccn2C)cc1,-21%,?,32%,6%,-12%,?
COCCCN1CN=C(Nc2nc3ccccc3o2)NC1,13µM*,?,3%,-25%,-5%,-5%
Cc1oc(-c2ccccc2)nc1C(=O)Nc1cccc(F)c1,.,.,.,.,108%,.
CC1CCCN(C(=O)C2CCN(CC(C)c3ccccc3)CC2)C1 (configuration not stated),3.5µM*,?,?,8%,-15%,-28%
CCCCCCCCc1cnc(-c2ccc(OC(F)(F)F)cc2)nc1,.,.,.,.,18%,.
CC1CCCN(S(=O)(=O)c2ccc(NC(=O)CN3CCCCC3)cc2)C1 (configuration not stated),?,45µM*,24%,17%,-1%,-1%
S=C(Nc1ccccc1)c1ccccn1,56µM*,13%[12.7 µM],?,45µM*!,0%,35µM*
N#C/C(=C/c1ccccc1OCc1ccc(F)cc1)c1ccc(C(=O)O)cc1,-15%,?,28%,4%,?,?
COc1ccc(NC(=O)COc2ccc(/C=C/c3cc[n+](C)cc3)cc2OC)cc1,?,-5%,26%,-3%,?,-22%
COc1ccccc1OCCn1cnc2c1c(=O)n(C)c(=O)n2C,.,.,.,.,-3%,.
CC(C(=O)NC(C)(C)C)N(c1ccc(F)cc1)S(C)(=O)=O (configuration not stated),.,.,.,.,-2%,.
CN(Cc1cccn1C)C1CCCc2ccccc21 (configuration not stated),.,.,.,.,8%[176 µM],.
Cc1ccc(C(=O)c2no[n+]([O-])c2C(=O)c2ccc(C)cc2)cc1,-23%,40µM*,-13%,?,-3%,?
SMILES,JMJD2A Tudor inh,G9a inh,HP1b binding inh,Sfp PPTase inh,12-LOX inh,BAZ2B inh
CCc1ccccc1NC1=NCC(=O)N1Cc1ccc(OC)cc1,-13%,45µM*,50%,10%,?,?
O=S(=O)(/C(=C/c1ccc(C(F)(F)F)cc1)c1nc2ccccc2[nH]1)c1ccccc1,79µM*,6%[59 µM],-12%,-19%,3%,-30%
CCc1cc2c(=O)n(Cc3ccco3)c(SCC(=O)N(C)C3CCS(=O)(=O)C3)nc2s1 (configuration not stated),-23%,?,15%,7.9µM*,-8%,-2%
CC(NC(=O)CN1CSCC1=O)c1ccccc1Cl (configuration not stated),.,.,.,.,-9%,.
COc1cccc2ccn(CC(=O)NC(C)c3ccccc3)c12 (configuration not stated),.,.,.,.,-2%,.
CCCn1nnnc1SCC(=O)Nc1sc(C)c(C)c1C#N,-13%,47%[12.7 µM],-5%,50µM*,.,2%
Cc1cc(C(=O)COC(=O)c2ccc(Cl)c(S(N)(=O)=O)c2)c(C)n1C1CC1,?,50µM*,?,.,-39%,?
CCn1c(SCCC(=O)O)nc2c(=O)n(C)c(=O)n(C)c21,.,.,.,.,4%,.
O=C(O)C1Cc2ccccc2CN1C(=O)COc1ccc(Cl)cc1 (configuration not stated),-1%,45µM*,18%,21%,-65%,-19%
COCCCNc1nc2c([S+](=O)([O-])c3ccc(OC)cc3)nnn2c2ccccc12,.,.,.,.,-6%[6.33 µM],.
Fc1cccc(NC(=S)NNc2c3ccccc3nc3ccccc23)c1,?,16µM*,?,-9%,40µM*,7.1µM*
CC1(C)C2CCC(C2)C1(C)NC(=O)CN1CCCC1 (configuration not stated),28µM*,5µM*,-35%,-18%,?,?
S=C(NCCC(c1ccccc1)c1ccccc1)Nc1cccc(Cl)c1,-1%,-9%[0.501 µM],28%,12%,22µM*,-4%
O=C(Nc1nnc(-c2ccccc2)s1)c1ccc(Cl)c(S(=O)(=O)N2CCOCC2)c1,.,-28%,.,1%,.,9%
CCC(C)NC(=O)CC1Oc2ccc(C)cc2NC1=O (configuration not stated),-15%,45µM*,42%,?,i,5%
O=C(CCn1c2c(c3ccccc31)CCCC2)NNC(=O)c1ccc(Cl)c([N+](=O)[O-])c1,?,?,?,8%,19%,5%
N#CC1=C(N)OC2=C(CC/C2=C\c2ccccc2)C1c1ccccc1 (configuration not stated),?,45µM*,?,21%,-18%,89µM*
O=C(OCc1ccc(Br)cc1)c1ccncc1,3%,.,77%,-8%,-9%,8%
CC(Sc1nnc(N)s1)C(=O)NCc1ccc2c(c1)OCO2 (configuration not stated),-16%,14%[12.7 µM],26%,.,70%,0%
Cc1ccc(-c2cn3ccccc3n2)c(C)c1,.,.,.,.,6%,.
